# FLuc counter: counter-screen for miR-21 project: firefly luciferase inhibitors or activators | purified FLuc, Km substrates, luminescence inhibition | 360,000 compounds, 6.9% hits | P08659 | AID 588342 | Potency, µM (series often up to 57.5 µM), for the others: at the highest dose activity change, negative = inhibition, hits mostly inhibitors;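 also: plate controls were vehicle for no effect and reference inhibitor for full effect; nearly all actives have a fitted effect of over 55% in size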
# Target sequence (P08659 whole entry, looked up): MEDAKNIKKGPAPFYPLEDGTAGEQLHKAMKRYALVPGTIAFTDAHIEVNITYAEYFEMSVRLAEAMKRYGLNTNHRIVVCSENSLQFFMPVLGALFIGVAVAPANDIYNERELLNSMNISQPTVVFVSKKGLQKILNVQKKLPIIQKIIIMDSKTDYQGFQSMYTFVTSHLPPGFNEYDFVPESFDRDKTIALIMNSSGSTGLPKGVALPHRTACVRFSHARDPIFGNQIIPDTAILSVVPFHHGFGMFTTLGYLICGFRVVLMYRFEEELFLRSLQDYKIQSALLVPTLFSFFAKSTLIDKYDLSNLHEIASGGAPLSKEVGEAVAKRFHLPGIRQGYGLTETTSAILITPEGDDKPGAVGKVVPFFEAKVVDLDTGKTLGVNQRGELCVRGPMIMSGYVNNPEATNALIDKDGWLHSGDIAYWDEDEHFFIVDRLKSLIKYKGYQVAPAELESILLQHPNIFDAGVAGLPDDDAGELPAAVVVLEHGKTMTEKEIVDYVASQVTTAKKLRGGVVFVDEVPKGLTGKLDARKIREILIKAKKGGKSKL
#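 Purified P. pyralis luciferase (10nM final) with 10uM D-luciferin and 10uM ATP (Km levels) in 50mM Tris acetate pH 7.5, 10mM Mg acetate, 0.01% Tween-20, 0.05% BSA; qHTS 6-point titration, ~60 µM downward; luminescence read.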
# Luc counter: Kinase-Glo luciferase inhibition (counter-screen). Potency, µM (doses to about 38.3 µM), without a hit: at the top dose activity change, negative = inhibition, actives largely listed as inhibitors. 200,000 compounds, 0.28% hits. AID 1379. Q27757. Kinase-Glo luciferase, ATP luminescence, 8 min; also: % is scaled to controls: 0 for no effect and ±100 for the full control effect; nearly all actives have a fitted effect of over 60% in size
#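 Compound is pinned into ATP-containing buffer (10 uM ATP, imidazole pH 7.2, 7 mM MgCl2). Kinase-Glo luciferase reagent is then added. Light output is recorded following an 8-min room-temperature incubation.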
# SMN2 splice enh: increases expression of the SMN2 splice variant; HEK293 SMN2-luciferase splicing reporter, luminescence, 30-36 h; Potency, µM (titrated, usually from 46.1 µM), for the others: at the top dose activity change, positive = activation, usual class: activators; 210,000 compounds, 2.8% hits; also: % of control where 0% means no effect; nearly all actives have a fitted effect of over 55% in size
#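 HEK293 cells carry an SMN2 minigene-luciferase reporter in which exon 7 inclusion puts luciferase in frame. Cells were seeded at 2000 cells/well, attached for 10-12 hours, then exposed to compounds for 30-36 hours at 37C before ONE-Glo luminescence.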
# ELG1 genotoxic: inducers of genotoxicity in HEK293T ELG1-luciferase cells | HEK293T ELG1-luciferase reporter, luminescence, 16 h | Potency, µM (series often up to 46 µM), for inactives: top-dose activity change, positive = activation, hits mostly activators | 330,000 compounds, 1.3% hits; also: % of control where 0% means no effect; nearly all actives have a fitted effect of over 60% in size
#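 DMSO vehicle served as control against compound-treated ELG1-luciferase HEK293T cells; exposure lasted 16 hr at 37 °C and 5% CO2, followed by ONE-Glo luminescence detection after 30 min.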
# NPC1 prom act: activates the NPC1 promoter | 320,000 compounds, 2.4% hits | Huh7 NPC1 promoter luciferase reporter, 24 h | Potency, µM (series often up to 9.22 µM), without a hit: at the top dose activation, most hits filed as activators; also: % of control where 0% means no effect; nearly all actives have a fitted effect of over 60% in size
#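 Luciferase expression driven by the NPC1 promoter was measured in stably transfected Huh7 cells after a 24 h compound incubation, using a luciferase reagent and a luminescence read.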
# Rab9 prom act: Rab9 promoter activation | Huh7 Rab9 promoter-luciferase reporter, luminescence, 24 h | Potency, µM (top dose mostly 9.22 µM), for the others: top-dose activation, negative = inhibition, hits mostly activators | 320,000 compounds, 2.8% hits | AID 485297; also: % of control where 0% means no effect; nearly all actives have a fitted effect of over 60% in size
#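 Cell-based reporter: Huh7 stable for Rab9 promoter-driven luciferase, plated in reduced-serum medium with 10% FBS at 1500 cells/well, compound-treated 24 h at 37 °C, luminescence read after 10 min reagent.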
# Numbers without * were called inactive; u = inconclusive; x = no result shown; [ ] = another dose, or the depositor's remark. This is a sample that favours compounds with a hit; in the whole collection about 7.5% have one here. Calls follow the shape of the dose curve; as a rule, active = well fitted curve in the direction sought with a large enough effect; inconclusive = small, poorly fitted or top-dose-only effect, or another doubt; inactive = no such curve, though single readings can be large; an effect the other way counts as inactive or inconclusive. Potency is read from the fitted curve at half-maximal effect.
SMILES,FLuc counter,Luc counter,SMN2 splice enh,ELG1 genotoxic,NPC1 prom act,Rab9 prom act
COC(=O)N1CCC2(CCCN(c3ccccn3)C2)CC1,x,-3%,-23%,x,x,x
S=c1[nH]nc(-c2cc3c(s2)-c2ccccc2CC3)o1,17µM*,5%,14µM*,u,26%,u
Cc1ccc2nc(Nc3ncc4c(n3)CCCC4=O)nc(C)c2c1,-1%,10%,6%,0%,-2%,5%
CC(C)c1nc2ccc(NC(=O)C3CCCCC3)cc2[nH]1,u,-1%,13%,1%,0%,-7%
C/C(=N\Nc1nc(-c2ccccc2O)nc2ccccc12)c1ccccc1,u,-7%,x,0%,15%,17%
O=S(=O)(O)c1cc(O)c2c(O)c(N=Nc3cc(Cl)ccc3O)c(S(=O)(=O)O)cc2c1,21µM*,x,x,-4%,-7%,-10%
c1ccc(-c2cccc(-c3ccccc3)n2)cc1,12µM*,x,x,5%,23%,u
COc1cc(NC(=O)C(Cc2ccccc2)NS(=O)(=O)c2cccc3nsnc23)cc(OC)c1 (centres undefined),-1%,x,2%,x,x,x
CC(=O)c1c(C)n(-c2ccc(C)cc2)c2ccc(OC(=O)COc3ccccc3)cc12,0%,x,-9%,x,x,x
C#CCOC(=O)NC(/C=C/CCCC)c1ccccc1 (centres undefined),x,-1%,1%,x,x,x
CCN(CC(=O)Nc1ccc2c(c1)OCCO2)C(=O)c1ccc(C)c(S(=O)(=O)N2CCOCC2)c1,u,x,x,0%,-1%,-5%
CCOC(=O)c1c(C)nc(-c2ccccc2)nc1N,-15%[2.3 µM],5%,x,18µM*,4%,u
O=C(CN1C(=O)c2ccccc2S1(=O)=O)c1ccc(O)c(O)c1,-3%,x,x,7%,18%,u
O=C(Nc1ccccc1)C1=C[C@@H](C2CCCCC2)C[C@@H](OCCCCO)O1,12µM*,x,x,u,27%,u
Nc1ccc2nc(-c3ccc(Cl)cc3)[nH]c2c1,1.9µM*,u,u,16µM*,u,u
COC(=O)CSc1ccc(-c2nc3ccc(C)cc3[nH]2)cn1,2.7µM*,16%,2%,u,0%,-2%
CCn1c(=O)cc(OCC(=O)NCCCN2CC(C)CC(C)C2)c2ccccc21 (centres undefined),-1%,0%,u,16µM*,-5%,-2%
CCOC(=O)c1c(NC(=O)C(C)Sc2nnc(C)c(=O)[nH]2)sc2c1CCCC2 (centres undefined),0%,x,x,1%,-5%,-1%
O=C(Nc1ccc2ccccc2c1)c1ccc(Cl)cc1,0.54µM*,x,x,0.92µM*,0.5µM*,0.32µM*
COc1cc(CNCc2c(C(=O)O)c(C)n(Cc3cccc(Cl)c3)c2C)cc(OC)c1OC,-4%,x,-2%,x,x,x
O=C(CCNC(=O)c1ccccc1)NCc1ccccc1F,2.7µM*,x,x,11%,10%,19%
COc1ccc2oc(C(=O)NCCN3CCOCC3)c(C)c2c1OC,15µM*,x,x,10µM*,2µM*,2.2µM*
O=C(NCC(c1ccco1)N1CCCC1)c1cccc(S(=O)(=O)N2CCOCC2)c1 (centres undefined),x,x,x,2%,0%,-1%
CC1=Nc2ccccc2/C1=C\c1nc(-c2ccccc2)oc1O,17µM*,-2%,-12%,1%,1%,2%
CC(=O)c1ccc(OCc2cc(C(=O)N3CC4C[C@@H]5CC3C[C@H](C4)C5)no2)cc1,9.5µM*,x,x,u,2.5µM*,3.2µM*
COc1ccc(CNC(=O)CCn2c(C)csc2=O)cc1,x,x,x,2%,-3%,0%
COc1ccc(NC(=O)NC(=O)c2ccccc2)cc1,u,x,x,u,1µM*,0.71µM*
COc1ccc(S(=O)(=O)NCc2ccc3c(c2)CCN3C(=O)c2ccc(C)cc2)cc1Cl,4%,x,x,x,x,x
Nc1n[nH]c(N)c1N=Nc1ccc(Cl)cc1Cl,13µM*,2%,x,u,17%,3%
CCCSC1=NC2(CCN(C(=O)NC3CCCCC3)CC2)N=C1c1ccc(OC)cc1,-4%,x,x,x,x,x
